Myeloid diff MLP: myeloid differentiation induction | calls only at 10 µM | actives 1% (n = 360,000) | ER-HoxA9 myeloid progenitors, lysozyme-GFP differentiation, flow cytometry;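 active = normalized GFP-positive differentiation at or above the plate's own cutoff, the solvent-only control mean plus 3 SD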;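 note: cells exposed to compound for four days before flow analysis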
MPTP block: permeability transition pore inhibition; isolated mouse mitochondria, Ca2+ swelling absorbance, 30 min; inhibition, % at 10 µM; actives 1.4% (n = 360,000); AID 602449;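 active = inhibition of 50% or more, scaled per plate between neutral and stimulator controls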;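 note: 0% = DMSO wells given calcium and 100% = 1 mM EGTA wells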
FAS TE block: blocks the thioesterase domain of human fatty acid synthase; recombinant FAS-TE, OMFH fluorogenic substrate, fluorescence endpoint; P49327; actives 0.67% (n = 360,000); inhibition, % at 15 µM;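 active = compounds whose normalised, plate-corrected inhibition of enzyme fluorescence in the single-dose primary screen is 50% or more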;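 note: 0% = DMSO with enzyme and 100% = substrate without enzyme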
Target sequence (P49327 whole entry, looked up, the tested form may be a part): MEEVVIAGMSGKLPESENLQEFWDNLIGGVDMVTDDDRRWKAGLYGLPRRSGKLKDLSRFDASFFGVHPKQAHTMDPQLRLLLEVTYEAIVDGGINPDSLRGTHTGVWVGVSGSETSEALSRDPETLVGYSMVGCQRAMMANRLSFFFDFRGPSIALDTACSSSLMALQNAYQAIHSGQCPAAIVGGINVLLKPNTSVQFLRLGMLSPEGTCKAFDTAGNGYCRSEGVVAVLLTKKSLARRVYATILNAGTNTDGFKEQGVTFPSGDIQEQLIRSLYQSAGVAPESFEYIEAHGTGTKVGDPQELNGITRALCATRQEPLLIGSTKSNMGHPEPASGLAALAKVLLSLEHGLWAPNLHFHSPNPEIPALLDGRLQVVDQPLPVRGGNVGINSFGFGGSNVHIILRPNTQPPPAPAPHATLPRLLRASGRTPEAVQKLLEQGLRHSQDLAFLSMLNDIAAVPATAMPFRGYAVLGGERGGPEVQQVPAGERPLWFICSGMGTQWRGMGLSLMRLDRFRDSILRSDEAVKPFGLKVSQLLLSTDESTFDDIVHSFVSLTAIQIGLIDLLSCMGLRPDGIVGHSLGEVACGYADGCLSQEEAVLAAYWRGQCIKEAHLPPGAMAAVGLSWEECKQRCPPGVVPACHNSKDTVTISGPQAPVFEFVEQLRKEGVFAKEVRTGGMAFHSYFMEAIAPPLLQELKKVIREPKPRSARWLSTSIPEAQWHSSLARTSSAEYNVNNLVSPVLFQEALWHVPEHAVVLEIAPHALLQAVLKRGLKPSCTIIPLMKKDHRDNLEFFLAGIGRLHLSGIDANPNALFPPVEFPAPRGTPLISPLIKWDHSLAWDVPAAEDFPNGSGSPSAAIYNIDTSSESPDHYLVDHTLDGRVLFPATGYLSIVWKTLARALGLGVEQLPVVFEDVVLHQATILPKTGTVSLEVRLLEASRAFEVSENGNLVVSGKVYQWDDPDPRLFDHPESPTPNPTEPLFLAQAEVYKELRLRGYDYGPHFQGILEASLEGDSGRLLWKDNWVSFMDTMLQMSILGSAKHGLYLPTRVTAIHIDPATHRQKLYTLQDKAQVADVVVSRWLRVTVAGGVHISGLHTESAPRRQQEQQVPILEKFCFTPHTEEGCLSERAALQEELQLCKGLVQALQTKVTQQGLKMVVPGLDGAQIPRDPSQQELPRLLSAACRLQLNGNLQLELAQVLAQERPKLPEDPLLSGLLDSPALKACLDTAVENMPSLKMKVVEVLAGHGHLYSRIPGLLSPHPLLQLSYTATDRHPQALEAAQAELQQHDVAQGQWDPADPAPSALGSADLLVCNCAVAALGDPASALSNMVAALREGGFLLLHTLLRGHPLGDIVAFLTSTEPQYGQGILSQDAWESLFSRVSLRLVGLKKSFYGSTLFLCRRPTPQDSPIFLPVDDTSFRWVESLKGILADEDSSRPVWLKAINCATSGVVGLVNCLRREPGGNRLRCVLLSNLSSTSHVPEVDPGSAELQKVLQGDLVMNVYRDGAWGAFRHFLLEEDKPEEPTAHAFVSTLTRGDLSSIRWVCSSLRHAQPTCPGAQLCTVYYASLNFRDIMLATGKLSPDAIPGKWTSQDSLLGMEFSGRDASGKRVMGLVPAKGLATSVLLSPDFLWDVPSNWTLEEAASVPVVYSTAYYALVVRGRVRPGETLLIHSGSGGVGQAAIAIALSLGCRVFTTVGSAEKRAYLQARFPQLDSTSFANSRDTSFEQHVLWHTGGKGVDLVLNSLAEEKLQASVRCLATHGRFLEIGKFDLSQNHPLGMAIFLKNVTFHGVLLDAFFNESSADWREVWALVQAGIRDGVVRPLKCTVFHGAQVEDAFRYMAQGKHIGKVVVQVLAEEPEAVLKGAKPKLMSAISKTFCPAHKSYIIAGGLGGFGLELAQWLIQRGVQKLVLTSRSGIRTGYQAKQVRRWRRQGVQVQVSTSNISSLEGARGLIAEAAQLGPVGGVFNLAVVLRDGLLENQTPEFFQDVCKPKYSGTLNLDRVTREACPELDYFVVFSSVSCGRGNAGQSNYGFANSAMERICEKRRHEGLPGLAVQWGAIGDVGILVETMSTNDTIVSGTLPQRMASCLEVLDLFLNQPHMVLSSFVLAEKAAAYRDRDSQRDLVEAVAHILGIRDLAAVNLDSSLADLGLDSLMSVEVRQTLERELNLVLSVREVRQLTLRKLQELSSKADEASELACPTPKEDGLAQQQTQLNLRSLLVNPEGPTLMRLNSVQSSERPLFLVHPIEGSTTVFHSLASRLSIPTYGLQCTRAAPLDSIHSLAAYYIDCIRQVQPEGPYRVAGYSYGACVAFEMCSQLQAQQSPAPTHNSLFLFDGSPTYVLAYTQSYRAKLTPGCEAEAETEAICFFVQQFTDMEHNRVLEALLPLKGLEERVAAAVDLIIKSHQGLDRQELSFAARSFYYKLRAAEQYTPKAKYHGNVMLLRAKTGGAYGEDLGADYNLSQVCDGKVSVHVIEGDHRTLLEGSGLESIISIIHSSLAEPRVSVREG
rCAG binder: binds r(CAG) RNA repeats; r(CAG) RNA repeat, TO-PRO-1 dye displacement fluorescence; inhibition, % at 3 µM; actives 1.3% (n = 370,000); AID 651821;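 active = inhibition above the plate cutoff, the mean of all test compounds on that plate plus 3 SD, cut at about 35% in these data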;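 note: 0% = DMSO alone and 100% = 100 µM mitoxantrone as full dye displacement; higher means more dye released from RNA so lower well fluorescence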
NR3A LBD binder: modulators (binders) of human NR3A ligand-binding domain; NR3A LBD differential scanning fluorimetry, Tm shift; 0% = protein alone, 100% = glycine-bound protein; Tm shift relative to glycine control, % at 25 µM; actives 2.5% (n = 340,000);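 active = melting temperature shift of at least 10% of the positive control shift, at one fixed dose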
rCAG bind conf: r(CAG) RNA repeat binding, confirmation | inhibition, % at 3 µM | shares compounds with rCAG binder | actives 70% (n = 4,300) | TO-PRO-1 dye displacement fluorescence;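 active = inhibition above a per-plate cutoff, the mean inhibition of sample wells plus 3 SD, cut at about 35% in these data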;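 note: loss of TO-PRO-1 fluorescence as compound displaces dye from 1x1 AA loop RNA; 0% = DMSO only wells and 100% = 100 µM mitoxantrone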
DNA CAG counter: counter-screen for rCAG RNA binders: DNA CAG dye complex inhibitors | actives 94% (n = 4,300) | shares compounds with rCAG binder | AID 652068 | d(CAG) DNA oligo TO-PRO-1 dye displacement, fluorescence | inhibition, % at 3 µM;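 active = inhibition above its plate's cutoff, the mean test-well inhibition plus 3 SD, cut at about 4.8% in these data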;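 note: 0% = DNA dye mix with DMSO and 100% = 100 µM mitoxantrone; hits displace the dye from DNA and so lower well fluorescence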
DNA CAG DR: counter-screen for rCAG binders: inhibitors of DNA CAG TO-PRO-1 complex | shares compounds with rCAG binder | DNA CAG/GTC duplex TO-PRO-1 dye displacement fluorescence | IC50, µM | actives 20% (n = 250) | AID 686960; in the data active = IC50 below about 10 µM
The depositor's hits bear a star; i = inactive; · = not tested or not shown. Hits are enriched below; roughly 5.7% of the tested compounds scored in any of these assays.

SMILES | Myeloid diff MLP | MPTP block | FAS TE block | rCAG binder | NR3A LBD binder | rCAG bind conf | DNA CAG counter | others
COc1ccccc1-c1nc(=S)c(C(C)=O)c(C)[nH]1 | i | 2 | -6 | 0 | 2 | · | ·
Cn1cc(/C=C(\C#N)C(=O)Nc2ccccc2O)c2ccccc21 | i | 0 | 10 | · | 10 | · | ·
COc1cc(C)c(S(=O)(=O)NOCc2ccccc2)c(C)c1C | i | 0 | 28 | -4 | 0 | · | ·
C[C@@]12C(=O)N(c3cccc(F)c3)C(=O)N1[C@H](c1ccc(F)cc1)[C@@H]1C(=O)N(C3CCCCC3)C(=O)[C@@H]12 | i | 1 | 12 | · | -4 | · | ·
Cc1ccc(N=Nc2c(O)[nH]c(=O)[nH]c2=O)cc1S(=O)(=O)Nc1ccc(Br)cc1 | i | 0 | 9 | 36* | -4 | 32 | 11*
Cc1ccc(/C=C/c2onc(C)c2S(=O)(=O)N2CCC(C(=O)NC(C)(C)C)CC2)cc1 | i | 1 | 24 | 5 | -9 | · | ·
O=[N+]([O-])c1ccc2[nH]cc(S(=O)(=O)N3CCN(c4cccc(Cl)c4)CC3)c2c1 | i | 4 | -100 | 43* | 27* | 37* | 20*
Cc1ccc(S(=O)(=O)N2[C@@H](c3ccc(Cl)cc3)C(C(=O)O)=CC[C@H]2c2ccc(C(C)C)cc2)cc1 | i | 0 | 32 | 83* | -5 | 89* | 61*
COC(=O)c1cc(NS(=O)(=O)c2ccc(Cl)c(N3C(=O)c4ccc(C(=O)O)cc4C3=O)c2)cc(C(=O)OC)c1 | i | 0 | -1 | 52* | -1 | 45* | 13*
Cc1c(-c2ccccc2)nnn1-c1ccc(F)c(Cl)c1 | · | · | · | 2 | · | · | ·
O=C(CCN1CCN(c2ccccc2)CC1)NNC(=O)c1ccccc1 | i | 1 | -10 | 2 | · | · | ·
CCc1cc(C(=O)N=Nc2c(O)[nH]c3ccc([N+](=O)[O-])cc23)c2ccccc2n1 | i | 13 | 24 | 42* | 6 | 35* | 22*
CC1(C)CN(C(Cc2ccccc2)C(N)=O)C1=O (configuration not stated) | i | -1 | -3 | 0 | 0 | · | ·
Cc1cc(Nc2ccc(Cl)c(C(F)(F)F)c2)cc(=O)n1-c1ccc(Cl)c(C(F)(F)F)c1 | · | · | · | 8 | · | · | ·
O=C(O)c1ccccc1NS(=O)(=O)c1cccc(NS(=O)(=O)c2cc(Br)ccc2Br)c1 | i | -2 | -2 | 69* | 5 | 61* | 22*
Cc1cc2nc(-c3ccc(F)cc3)c(Cc3cccc(Cl)c3)n2c(C)c1Br | i | 1 | 14 | 61* | · | 29 | 8.4*
C[C@H](CO)N1C[C@H](C)[C@@H](CN(C)C(=O)Nc2ccc3c(c2)OCO3)OCc2cn(nn2)CCCC1=O | · | · | · | 2 | · | · | ·
CC1CCN(S(=O)(=O)c2ccc([N+](=O)[O-])cc2)CC1 | i | 2 | 5 | -1 | 0 | · | ·
COc1ccccc1-c1cc(C(F)(F)F)nc(N2CCCCC2)n1 | i | 5 | 12 | -2 | 1 | · | ·
OC(c1ccccc1)c1nc(-c2ccc(Cl)cc2)cs1 (configuration not stated) | i | -3 | 18 | 3 | · | · | ·
Cc1cc(C)nc(NC(N)=S)n1 | i | -1 | -5 | -1 | 0 | · | ·
Cc1csc(SCc2nnc(-c3ccc(Cl)cc3)o2)n1 | i | 3 | -4 | 0 | -4 | · | ·
COc1cc([N+](=O)[O-])ccc1NC(=S)NNC(=O)CCC(=O)Nc1ccccc1Cl | i | 1 | 12 | 64* | 7 | 49* | 14*
N=C1S/C(=C\c2ccco2)C(=O)N1c1ccc2c(c1)OCO2 | i | 0 | -1 | 38* | -1 | 26 | 12*
O=C(N/N=C/c1ccc([N+](=O)[O-])s1)c1ccccc1 | i | -18 | 0 | -1 | -9 | · | ·
SMILES | Myeloid diff MLP | MPTP block | FAS TE block | rCAG binder | NR3A LBD binder | rCAG bind conf | DNA CAG counter | others
O=C(/C=C/c1ccccc1Br)c1ccc2c(c1)OCO2 | i | 0 | 15 | 1 | -2 | · | ·
COc1ccc(S[C@]2(C(=O)N3CCCC3)CC(=O)N[C@@H]2c2ccc(OC)cc2)cc1 | · | · | · | 5 | · | · | ·
O=C(CSC1=NC2(CCCCCC2)N=C1c1ccccc1)Nc1ccc2c(c1)OCCO2 | i | 1 | 30 | 4 | -7 | · | ·
O=C(O)c1ccccc1-c1ccccc1C(=O)Nc1ccc2c(c1)[nH]c(=O)c1ccccc12 | i | -1 | -5 | 68* | -5 | 62* | 27*
C[C@H](CO)N1C[C@H](C)[C@@H](CN(C)C(=O)Nc2cccc(Oc3ccccn3)c2)OCc2cn(nn2)CCCC1=O | · | · | · | 0 | · | · | ·
N#C/C(=C\c1ccc(C(=O)O)cc1)c1nc2sc3c(c2c(=O)[nH]1)CCCC3 | i | 1 | 1 | 45* | 1 | 55* | 22*
Cc1oc2c(c(C)cc3oc(=O)c(CC(=O)N[C@@H](CC(C)C)C(=O)O)c(C)c32)c1C | i | 1 | -2 | 43* | 0 | 33 | 6.3*
CN(C)CCC(=O)C(Cc1ccccc1)c1ccccc1 (configuration not stated) | i | 1 | 0 | 35* | 1 | -1 | -1
Cc1ccccc1C(=O)NNc1ccc([N+](=O)[O-])cc1 | i | 1 | 10 | 1 | 2 | · | ·
COCCn1c(SCc2cc(C(C)=O)ccc2OC)nc2cc(Cl)ccc2c1=O | i | 0 | 8 | 42* | 4 | 4 | 4
COc1cc2c(CCNC(C)=O)c[nH]c2cc1Cl | i | -4 | -5 | 0 | 8 | · | ·
CCOC(=O)c1c(C)[nH]c(C)c1C(=O)COC(=O)c1ccc(Cl)c(S(=O)(=O)NCc2ccccc2)c1 | i | 2 | 21 | -1 | -24 | · | ·
Cc1ccc2nc(N/C(=N/S(=O)(=O)c3cccs3)c3ccccc3Cl)sc2c1 | i | 5 | 4 | 71* | 0 | 51* | 19*
CCOC(=O)C1=C(C)N=c2s/c(=C\c3ccc(O)c([N+](=O)[O-])c3)c(=O)n2C1c1ccccc1OC (configuration not stated) | i | 46 | 37 | 52* | 0 | 88* | 64*
COc1ccccc1N(C)C(=O)c1cc(S(=O)(=O)N2CCCC2)cn1C | i | 0 | -5 | 4 | 0 | · | ·
COc1ccc(Cl)cc1C(=O)NCCc1ccc(S(=O)(=O)NC(=O)NC2CCCCC2)cc1 | i | -2 | -6 | 41* | -2 | 31 | 8.0*
COc1ccccc1NC(=O)CSc1nnnn1-c1ccc(F)cc1 | · | 1 | 4 | -4 | 0 | · | ·
Cc1noc(NS(=O)(=O)c2ccc(N/C=C\C(=O)c3ccncc3)cc2)c1C | i | 0 | -9 | 6 | 3 | · | ·
Cc1ccc(C(=O)O)cc1-c1ccc(/C=C2/NC(=O)N(c3ccccc3)C2=O)o1 | i | -2 | -1 | 62* | 0 | 60* | 22*

High-throughput results from PubChem BioAssay.
